Only some compounds are listed: those with a hit (about 5.3% of all), similar ones and a draw of the others.
LASV entry inh = Lassa virus entry inhibition | Lassa virus pseudotype entry inhibition, cell reporter | Potency, µM (doses to about 37.9 µM), for inactives: at the top dose activity change, negative = inhibition, hits mostly inhibitors | actives 1.2% (n = 300,000); calls by dose curve; tested in HEK293 cells; note: nearly all actives have a fitted effect of over 50% in size
HCV inhibitor = inhibitors of hepatitis C virus infection; Huh7.5.1 HCVcc-Cre infection, luciferase reporter, 44 h; Potency, µM (doses to about 41.8 µM), inactives show at the top dose activity change, negative = inhibition, usual class: inhibitors; actives 3.4% (n = 340,000); AID 651820; active = well fitted inhibition curve with a large enough effect; inconclusive = small, poorly fitted or top-dose-only effect, or another doubt; inactive = no such curve, though single readings can be large or run the other way
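Cells (1,000/well) were plated 4 h before compound, then infected with HCVcc-Cre virus (~0.5 moi). After 44 h further culture, infection was read as luciferase luminescence following a 15 min substrate incubation at room temperature.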
Vaccinia Venus = vaccinia inhibition (Venus reporter); actives 0.46% (n = 330,000); Vaccinia virus Venus reporter expression, fluorescence; Potency, µM (top dose mostly 36.5 µM), for the others: at the highest dose activity change, negative = inhibition, usual class: inhibitors; calls by dose curve; tested in A549 cells; note: nearly all actives have a fitted effect of over 30% in size
FMDV inh = antivirals against foot and mouth disease virus; FMDV antiviral cell-based qHTS; Potency, µM (doses to about 57.9 µM), for inactives: at the highest dose activity change, negative = inhibition, usual class: inhibitors; actives 1.2% (n = 410,000); calls by dose curve; tested in HEK293T cells; note: read-out not given here; nearly all actives have a fitted effect of over 45% in size
VACV mCherry inh = vaccinia inhibition (mCherry reporter); actives 0.63% (n = 310,000); Potency, µM (doses to about 36.5 µM), without a hit: at the top dose activity change, negative = inhibition, usual class: inhibitors; AID 720579; Vaccinia virus mCherry reporter infection, fluorescence; calls by dose curve; tested in A549 cells; note: nearly all actives have a fitted effect of over 35% in size
MARV entry inh = inhibitors of Marburg virus binding or cell entry; Potency, µM (series often up to 37.8 µM), for inactives: top-dose activity change, negative = inhibition, hits mostly inhibitors; Marburg virus pseudotyped entry inhibition, cell reporter; actives 1.8% (n = 300,000); AID 540276; calls by dose curve; tested in HEK293 cells
* marks the source's active call; other numbers are inactive results; i = inactive; ? = inconclusive; · = not tested or not shown; ! = not active in a repeat; [ ] = another dose, or the depositor's remark. % is set by controls: 0 for no effect and ±100 for the full control effect; potency is the fitted concentration of half-maximal effect.

SMILES	LASV entry inh	HCV inhibitor	Vaccinia Venus	FMDV inh	VACV mCherry inh	MARV entry inh
Cc1ccc(C2(C)NC(=O)N(CC(=O)Nc3ccc(Cl)c(S(=O)(=O)N4CCCCC4)c3)C2=O)cc1 (configuration not stated)	-27%	?	?	-22%	-13%	11µM*
Cc1oc(-c2ccc(Cl)cc2)nc1CN1CCCC(C(=O)NC2CC2)C1 (configuration not stated)	·	?	·	-9%	·	·
Cc1oc(-c2ccccc2NC(=O)C2CCCO2)nc1CNC(=O)c1cc(Cl)ccc1F (configuration not stated)	·	·	-3%	-9%	-10%	·
Cc1ccc(-c2nc(CN3CCN(C(=O)C4CCCO4)CC3)cs2)cc1 (configuration not stated)	?	·	-20%	?	i	18µM*
CCCc1nc(SCC(=O)c2ccc(OC)cc2)c2ccccc2n1	-19%[46.1 µM]	13µM*	-21%	?	i	?
CN(C(=O)c1cccc(NC(=O)Cc2ccc(NC(=O)C3CCN(S(=O)(=O)c4cccc([N+](=O)[O-])c4)CC3)cc2)c1)C1CCCC1	·	-10%	-11%	-7%	-10%	·
CC(=O)Oc1ccccc1N(C(C)=O)S(=O)(=O)c1ccc2ccccc2c1	12%	1%	-2%	13%	i	?
O=C(Cc1cccc2ccccc12)NCC(=O)N1CCN(CC(=O)Nc2ccc(F)cc2)CC1	·	·	-20%	?	-5%	·
COc1cccc(C=NNc2ccc([N+](=O)[O-])cn2)c1OC	-6%[46.1 µM]	5%	-9%	32%	-16%	0%[46.1 µM]
COC(=O)CSc1nnc2n1C(C)(C)Cc1ccccc1-2	20%	?	·	-3%	·	14%
COc1ccc(Cn2c(=O)[nH]c3cc(C(=O)N4CCN(c5cccc(OC)c5)CC4)ccc3c2=O)cc1	5%[46.1 µM]	·	-7%	?	-17%	-19%[46.1 µM]
C[C@]12C=CC(=O)C=C1CC[C@@H]1C2=CC[C@]2(C)[C@@H](C(=O)CN3CCN(c4cc(N5CCCC5)nc(N5CCCC5)n4)CC3)CC[C@@H]12	-25%	-17%	?	-4%	1µM*	5.6µM*
Cc1nnc(NC(=O)c2cc3ccccc3o2)s1	10%[46.1 µM]	3%	-6%	-1%	-1%	11%[46.1 µM]
COc1ncc2nc(-c3cc(F)cc(F)c3)c(=O)n(-c3ccccc3)c2n1	·	·	·	8%	·	·
CCOC(=O)c1nnc(-c2cccs2)nc1Oc1ccc(Cl)cc1	5%	6%	-23%	28µM*	-24%	2%[46.1 µM]
COc1ccc2cc(C(=O)NCc3ccccc3CN3CCCC3)ccc2c1	·	7.1µM*	·	-27%	·	·
COc1ccc(NC(=O)CSc2ccccc2)cc1S(=O)(=O)N1CCOCC1	-15%	-12%	-8%	26%	-7%	-2%
CCOC(=O)c1c(NC(=O)C2CCCN(S(=O)(=O)c3ccccc3)C2)sc2c1CCCC2 (configuration not stated)	?	5.6µM*	-14%	-25%	-15%	?
COc1ccc(CNC(=O)C(c2ccc(C)o2)N(Cc2cccs2)C(=O)Cc2cccs2)cc1 (configuration not stated)	11µM*	11µM*	-25%	19%	?	?
CC1(C)Oc2cc3oc(-c4cc(O)cc(O)c4)cc3cc2CC1O (configuration not stated)	·	-61%	-4%	11µM*	-10%	·
COc1ccc(Nc2nc(C)nc3c2nnn3Cc2ccccc2)cc1OC	1%	?	?	?	·	?
Cc1nc2cc(NC(=O)c3ccc(S(=O)(=O)N(C)c4ccccc4)cc3)ccc2o1	-18%	6.3µM*	-10%	22µM*	-4%	?
CCOC(=O)N1CCN(Cc2ccc3c(c2)CN(C(=O)c2noc4c2CCCC4)CCO3)CC1	·	·	-22%	?	-26%	·
COc1ccc2c(c1)-c1nc(-n3ncc(C(=O)NCC4CCCN(C)C4)c3C3CC3)ncc1CC2 (configuration not stated)	·	·	0%	-19%	-14%	·
O=C(Nc1ccc(-c2csc(Nc3ccc(Cl)cc3)n2)cc1)c1cccc(C(F)(F)F)c1	·	11µM*	?	20µM*	?	0%
SMILES	LASV entry inh	HCV inhibitor	Vaccinia Venus	FMDV inh	VACV mCherry inh	MARV entry inh
CCCc1cc(=O)oc2cc(OCC(=O)NC(Cc3ccc(Cl)cc3)C(=O)O)ccc12 (configuration not stated)	·	0.5µM*	-2%	-15%	-2%	·
CCCN(CC(=O)Nc1ccccc1C)C(=O)/C=C/c1ccc(S(=O)(=O)N2CCCCCC2)cc1	-24%	?	-16%	0%	-11%	11µM*
Cc1ccc(C)c2[nH]c(=O)c(CN(CCN3CCCC3)C(=O)Nc3cccc(Cl)c3)cc12	?	11µM*	-13%	-14%	-10%[1.46 µM]	?
CC1(C)CC(=O)C2=C(C1)OC1=C(C(=O)CC(C)(C)C1)C2c1ccc(O)c([N+](=O)[O-])c1	·	9%	·	3%	·	·
CCN1CCc2nc3sc(C(=O)N4CCc5ccccc5C4)c(N)c3cc2C1	1%[46.1 µM]	?	4%	-7%	?	?
NNC(=O)c1ccc(S(=O)(=O)N2CCc3ccccc32)cc1	0%	3%	-8%	-19%	i	3%
CN1CCN(c2ccccc2NC(=O)c2sc3ccccc3c2Cl)CC1	?	13µM*	5%	-22%	2%	?
CC(=O)c1ccc(-c2cccc(-c3nc4ccccn4c3NC3CCCCC3)c2)cc1	·	10µM*	?	?	-23%	·
COc1ccc(S(=O)(=O)N2CCC[C@H]2C(=O)N2CCC[C@H]2C(=O)N[C@@H](C)c2ccccc2)cc1C	·	·	0%	-8%	-2%	·
Cn1c(=O)n(C)c2cc([N+](=O)[O-])c(N3CCN(C(=O)c4ccccc4Cl)CC3)cc21	?	?	-16%	·	-15%	?
CC(C)(C)OC(=O)NCCCCCNC(=O)c1[nH]cnc1C(=O)Nc1ccc(Cl)cc1	·	35µM*	?	32µM*	11µM*	·
Cc1cc(C(=O)COC(=O)Cc2n[nH]c(=O)c3ccccc23)c(C)n1-c1cccc(C(F)(F)F)c1	?	?	-16%	?	-30%	11µM*
Cc1ccc(NC(=O)c2ccc(F)cc2)cc1S(=O)(=O)N1CCCCCC1	?	?	-24%	?	i	7.9µM*
COc1cccc(/C=N/Nc2ncnc(N)c2[N+](=O)[O-])c1OC	8.2µM*	-12%	·	-40%	·	?
O=C1OC(c2cccc(Cl)c2)N=C2C1C=NN2c1ccccc1 (configuration not stated)	·	·	·	·	·	2%
CCCn1c(O)c(/C=C2\C=NN=C2c2ccccc2)sc1=S	?	10µM*	·	-9%	·	?
CCCN(CCC)CCNC(=O)C1CCN(Cc2nc(-c3ccc(Cl)cc3)oc2C)CC1	?	0.79µM*	·	-5%	·	10µM*
O=C(c1cc(-c2ccccc2)on1)N1CCCCCC1	13µM*	4%	-7%	34%	7%	?
Cc1[nH]c2ccccc2c1/C=C/c1c[nH]c2ccccc12	·	·	8%	·	23%	·
C#C[C@]1(O)CC[C@H]2[C@@H]3CCC4=Cc5oncc5CC4(C)[C@H]3CCC21C (some centres not stated)	?	·	·	·	·	21µM*
COc1cc2c(cc1OC)C(=Cc1ccc(N(C)C)cc1)C=C2	-2%[46.1 µM]	10µM*	-5%	25%	?	20%[46.1 µM]
Cc1cnc(CNc2ncnc3ccc(-c4cccc(C#N)c4)cc23)cn1	·	·	17%	-15%	13%	·

Assay outcomes as filed in PubChem.
